Reference: ChEMBL document CHEMBL1961873, “Compounds: GSK PKIS; Assays: Nanosyn kinase panel” (2012)

Columns and labels:
[1] = biological target: MAP/microtubule affinity-regulating kinase 3 (Homo sapiens) (UniProt P27448); conditions: at 1 µM;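 note: reported values are averaged percent inhibition of MARK3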
[2] = biological target: T1, MAP/microtubule affinity-regulating kinase 4 (Homo sapiens) (UniProt Q96L34); conditions: at 0.1 µM
T1 sequence (whole entry): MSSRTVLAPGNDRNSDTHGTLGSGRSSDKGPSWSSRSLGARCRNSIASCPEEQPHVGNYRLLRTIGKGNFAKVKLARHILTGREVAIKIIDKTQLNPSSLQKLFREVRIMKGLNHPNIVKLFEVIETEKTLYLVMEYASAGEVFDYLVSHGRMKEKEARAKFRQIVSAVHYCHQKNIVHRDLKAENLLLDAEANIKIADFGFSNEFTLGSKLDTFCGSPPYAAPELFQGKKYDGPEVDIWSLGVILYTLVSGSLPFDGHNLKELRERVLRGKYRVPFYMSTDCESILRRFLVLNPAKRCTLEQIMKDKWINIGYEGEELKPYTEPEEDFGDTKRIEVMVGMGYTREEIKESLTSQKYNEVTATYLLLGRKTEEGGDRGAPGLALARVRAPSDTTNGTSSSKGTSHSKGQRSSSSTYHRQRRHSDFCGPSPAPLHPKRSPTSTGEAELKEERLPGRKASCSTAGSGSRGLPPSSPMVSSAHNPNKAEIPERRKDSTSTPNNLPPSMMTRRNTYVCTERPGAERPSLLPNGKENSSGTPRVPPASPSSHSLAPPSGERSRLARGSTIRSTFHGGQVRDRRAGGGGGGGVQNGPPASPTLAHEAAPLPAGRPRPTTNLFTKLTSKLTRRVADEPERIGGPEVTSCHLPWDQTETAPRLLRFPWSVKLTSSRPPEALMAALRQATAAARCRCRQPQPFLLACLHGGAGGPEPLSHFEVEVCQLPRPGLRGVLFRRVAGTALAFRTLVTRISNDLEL

[3] = biological target: T1, MAP/microtubule affinity-regulating kinase 4 (Homo sapiens); conditions: at 1 µM
[4] = biological target: Maternal embryonic leucine zipper kinase (Homo sapiens) (UniProt Q14680); conditions: at 0.1 µM
[5] = biological target: Maternal embryonic leucine zipper kinase (Homo sapiens) (UniProt Q14680); conditions: at 1 µM
[6] = biological target: MAP kinase-interacting serine/threonine-protein kinase 1 (Homo sapiens) (UniProt Q9BUB5); conditions: at 0.1 µM
[7] = biological target: MAP kinase-interacting serine/threonine-protein kinase 1 (Homo sapiens) (UniProt Q9BUB5); conditions: at 1 µM
[8] = biological target: MAP kinase-interacting serine/threonine-protein kinase 2 (Homo sapiens) (UniProt Q9HBH9); conditions: at 0.1 µM
[9] = biological target: MAP kinase-interacting serine/threonine-protein kinase 2 (Homo sapiens) (UniProt Q9HBH9); conditions: at 1 µM
[10] = biological target: Serine/threonine-protein kinase MARK2 (Homo sapiens) (UniProt Q7KZI7); conditions: at 0.1 µM;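 note: mean percent inhibition of PAR-1Balpha kinase activity, reported from the GSK PKIS screen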
Chain of Serine/threonine-protein kinase MARK2 (Homo sapiens) (Q7KZI7 whole entry): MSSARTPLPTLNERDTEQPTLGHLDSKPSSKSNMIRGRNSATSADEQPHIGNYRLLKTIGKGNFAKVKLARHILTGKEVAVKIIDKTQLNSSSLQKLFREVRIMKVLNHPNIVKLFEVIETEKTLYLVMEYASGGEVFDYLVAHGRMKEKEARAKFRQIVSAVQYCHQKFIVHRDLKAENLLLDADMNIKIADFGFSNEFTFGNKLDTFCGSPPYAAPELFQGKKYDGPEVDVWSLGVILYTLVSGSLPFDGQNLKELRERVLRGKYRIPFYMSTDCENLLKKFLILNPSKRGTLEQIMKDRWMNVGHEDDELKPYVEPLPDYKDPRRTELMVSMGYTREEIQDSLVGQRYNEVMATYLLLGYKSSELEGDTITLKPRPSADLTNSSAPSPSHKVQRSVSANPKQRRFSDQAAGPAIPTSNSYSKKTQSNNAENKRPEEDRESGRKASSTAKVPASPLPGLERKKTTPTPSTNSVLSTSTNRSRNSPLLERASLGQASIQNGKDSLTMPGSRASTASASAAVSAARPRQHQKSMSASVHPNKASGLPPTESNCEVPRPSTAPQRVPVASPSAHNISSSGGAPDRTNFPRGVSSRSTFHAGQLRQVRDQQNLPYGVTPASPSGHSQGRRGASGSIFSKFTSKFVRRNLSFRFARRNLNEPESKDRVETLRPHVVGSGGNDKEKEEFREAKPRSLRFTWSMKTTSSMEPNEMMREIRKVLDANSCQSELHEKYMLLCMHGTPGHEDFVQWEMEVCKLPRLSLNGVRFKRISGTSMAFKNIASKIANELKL

Chain of Maternal embryonic leucine zipper kinase (Homo sapiens) (Q14680 whole entry, looked up): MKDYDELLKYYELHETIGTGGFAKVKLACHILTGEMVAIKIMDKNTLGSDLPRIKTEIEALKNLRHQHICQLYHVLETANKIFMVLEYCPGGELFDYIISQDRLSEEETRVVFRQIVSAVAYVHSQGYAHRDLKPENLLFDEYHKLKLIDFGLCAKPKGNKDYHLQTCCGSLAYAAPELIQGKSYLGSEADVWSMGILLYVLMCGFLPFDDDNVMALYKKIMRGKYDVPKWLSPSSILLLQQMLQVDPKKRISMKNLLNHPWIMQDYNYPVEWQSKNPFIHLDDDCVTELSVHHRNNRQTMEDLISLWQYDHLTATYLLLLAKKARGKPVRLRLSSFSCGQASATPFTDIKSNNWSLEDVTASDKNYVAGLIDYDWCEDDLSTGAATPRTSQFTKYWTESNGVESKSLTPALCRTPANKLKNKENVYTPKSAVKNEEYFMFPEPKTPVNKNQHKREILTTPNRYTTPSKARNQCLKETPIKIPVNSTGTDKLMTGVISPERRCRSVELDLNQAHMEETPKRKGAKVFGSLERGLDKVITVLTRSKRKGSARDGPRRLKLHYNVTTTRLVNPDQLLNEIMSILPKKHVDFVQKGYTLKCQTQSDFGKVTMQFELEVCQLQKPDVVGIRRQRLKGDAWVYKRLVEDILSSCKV
Chain of MAP/microtubule affinity-regulating kinase 3 (Homo sapiens) (P27448 whole entry, looked up): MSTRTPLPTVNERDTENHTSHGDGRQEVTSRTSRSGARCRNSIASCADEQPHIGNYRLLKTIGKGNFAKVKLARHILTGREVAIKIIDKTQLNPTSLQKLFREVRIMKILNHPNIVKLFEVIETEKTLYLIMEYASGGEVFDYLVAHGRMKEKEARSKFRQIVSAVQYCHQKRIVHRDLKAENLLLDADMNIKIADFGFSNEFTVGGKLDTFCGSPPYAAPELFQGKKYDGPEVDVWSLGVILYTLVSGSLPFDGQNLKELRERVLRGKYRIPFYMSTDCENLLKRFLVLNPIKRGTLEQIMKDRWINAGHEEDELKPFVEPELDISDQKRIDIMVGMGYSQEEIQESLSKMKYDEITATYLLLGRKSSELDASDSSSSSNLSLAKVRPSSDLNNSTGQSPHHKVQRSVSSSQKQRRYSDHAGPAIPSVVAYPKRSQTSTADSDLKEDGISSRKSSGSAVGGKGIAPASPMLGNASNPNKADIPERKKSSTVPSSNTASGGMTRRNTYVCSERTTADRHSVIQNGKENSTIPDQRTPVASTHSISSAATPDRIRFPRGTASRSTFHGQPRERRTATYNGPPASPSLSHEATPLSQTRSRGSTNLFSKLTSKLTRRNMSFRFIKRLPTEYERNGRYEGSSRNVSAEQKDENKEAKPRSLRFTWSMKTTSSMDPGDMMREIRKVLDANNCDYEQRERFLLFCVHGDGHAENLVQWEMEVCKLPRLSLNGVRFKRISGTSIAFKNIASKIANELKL
Chain of MAP kinase-interacting serine/threonine-protein kinase 1 (Homo sapiens) (Q9BUB5 whole entry, looked up): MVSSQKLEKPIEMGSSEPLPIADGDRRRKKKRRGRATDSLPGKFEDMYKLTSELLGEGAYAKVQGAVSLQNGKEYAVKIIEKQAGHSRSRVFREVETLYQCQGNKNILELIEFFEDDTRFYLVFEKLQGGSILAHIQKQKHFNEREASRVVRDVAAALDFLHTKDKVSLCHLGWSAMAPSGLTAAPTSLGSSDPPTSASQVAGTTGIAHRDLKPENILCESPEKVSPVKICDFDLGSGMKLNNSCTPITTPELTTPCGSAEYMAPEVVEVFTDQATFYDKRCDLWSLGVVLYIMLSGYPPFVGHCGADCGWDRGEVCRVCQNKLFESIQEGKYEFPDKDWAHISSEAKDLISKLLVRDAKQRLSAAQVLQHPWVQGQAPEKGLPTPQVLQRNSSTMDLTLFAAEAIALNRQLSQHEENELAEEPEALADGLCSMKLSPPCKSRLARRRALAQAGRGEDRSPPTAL
Chain of MAP kinase-interacting serine/threonine-protein kinase 2 (Homo sapiens) (Q9HBH9 whole entry, looked up): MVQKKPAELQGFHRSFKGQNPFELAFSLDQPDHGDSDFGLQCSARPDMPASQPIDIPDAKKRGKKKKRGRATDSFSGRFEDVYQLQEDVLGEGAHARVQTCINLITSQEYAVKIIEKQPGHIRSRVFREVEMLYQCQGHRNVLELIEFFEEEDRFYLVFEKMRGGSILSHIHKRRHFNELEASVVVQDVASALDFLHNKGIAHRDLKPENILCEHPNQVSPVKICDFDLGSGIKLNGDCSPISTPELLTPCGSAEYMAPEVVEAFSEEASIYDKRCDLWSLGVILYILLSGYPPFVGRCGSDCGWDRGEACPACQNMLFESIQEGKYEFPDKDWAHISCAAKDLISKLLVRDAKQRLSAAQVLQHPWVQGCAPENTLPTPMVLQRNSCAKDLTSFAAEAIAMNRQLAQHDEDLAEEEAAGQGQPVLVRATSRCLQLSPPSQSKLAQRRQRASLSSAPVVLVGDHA

Structure (SMILES)	inhibition [1] [%]	inhibition [2] [%]	inhibition [3] [%]	inhibition [4] [%]	inhibition [5] [%]	inhibition [6] [%]	inhibition [7] [%]	inhibition [8] [%]	inhibition [9] [%]	inhibition [10] [%]
COc1cc2ncn(-c3cc(OCc4ccccc4C(F)(F)F)c(C(C)=O)s3)c2cc1OC	3.71	3	2.91	3.94	1.83	3.58	5.46	1.92	4.93	-0.07
COC(=O)Nc1nc2ccc(Sc3ccc(NC(=O)Nc4cc(C(F)(F)F)ccc4F)cc3)cc2[nH]1	1.81	-1.27	-0.2	-2.18	-2.88	-0.03	4.58	0.6	1.48	0.92
CNC(=O)c1cncc(/C=C/c2c(C)cccc2C)c1	2	-0.27	1.46	-1.92	0.37	-0.2	8.06	0.57	5.36	0.03
c1ccc(Oc2ccc(Nc3ncc(-c4ccccc4)o3)cc2)cc1	-0.43	-0.01	0.55	2.47	2.86	1.08	4.15	0.86	2.44	-0.89
Cc1ccc(NC(=O)c2ccoc2)cc1-c1ccc(C(=O)NCC2CC2)cc1	1.79	0.31	0.19	3.06	-0.33	3.06	4.75	-0.05	2.22	-0.93
O=C1Nc2ccccc2/C1=C/Nc1ccc(-n2cncn2)cc1	36.4	3.35	17.9	6.89	25.8	7.6	14.8	2.4	8.07	1.47
COc1cc(N2CCN(C(C)C)CC2)ccc1Nc1nc(Nc2ccc(F)cc2C(=O)NC[C@@H](O)CO)c2cc[nH]c2n1	19.6	1.95	2.9	3.61	19.9	3.33	8.52	1.03	5.28	1.97
O=C(Nc1n[nH]c2nc(-c3ccc(O)cc3)c(Br)cc12)C1CC1	8.75	3.64	4.75	6.28	13.1	37.8	76.1	5.42	35.1	-0.95
Nc1nccc(-c2c(-c3ccc(F)cc3)ncn2C2CCC(O)CC2)n1 (stereo not given)	0.22	0.43	1.28	-3.21	1.19	0.34	0.48	0.18	0.46	1.84
O=C(Nc1ccc(Oc2ccc3[nH]c(NC(=O)c4ccccc4)nc3c2)cc1)Nc1cc(C(F)(F)F)ccc1F	22.9	0.56	3.1	3.83	2.36	3.79	21	2.44	22.1	-0.01
O=C(Nc1n[nH]c2nc(-c3ccco3)ccc12)C1CC1	1.53	0.31	0.56	2.23	2.05	1.89	9.62	0.06	4.01	0.19
Fc1ccc(-c2nc3n(c2-c2ccncc2)CCS3)cc1	-0.12	2.4	3.63	4.86	6.72	1.57	4.14	-2.37	0.35	0.46
Fc1ccc(-c2c(-c3ccncc3)nc3n2CCS3)cc1	11.9	1.3	2.25	4.24	7.4	0.84	8.91	0.34	6.79	1.04
CCc1ccc(Oc2nccc(-c3c(-c4ccc(F)cc4)ncn3C3CCNCC3)n2)cc1	7.86	2.89	4.67	6.32	5.64	2.17	4.48	3.36	3.52	1.93
C[C@@H](Oc1cc(-n2cnc3ccc(OCC4CCN(C)CC4)cc32)sc1C(N)=O)c1ccccc1Cl	31.2	6.41	23.9	7.59	37.9	2.4	5.78	1.96	5.86	3.52
Fc1ccc(-c2ncn(C3CCNCC3)c2-c2ccnc(Oc3ccc(F)c(F)c3)n2)cc1	12.2	3.57	4.5	7.73	7.03	2.05	3.06	1.28	1.04	-0.25
COc1ccc2cc(-c3c(-c4ccncc4)nc(-c4ccc([S+](C)[O-])cc4C)n3C)ccc2c1 (stereo not given)	-1.9	-0.17	-0.24	0.29	0.51	5.22	10	0.98	3.96	-1.24
